Out of some 390,000 compounds screened, about 610 (0.16%) were called active. Entries that show only a call come without a potency. Inconclusive results (about 4%) are left out. Calls come from the whole dose curve; as a rule, active = well fitted inhibition curve with a large enough effect; inconclusive = small, poorly fitted or top-dose-only effect, or effect the other way, or another doubt; inactive = no such curve, though single readings can be large or run the other way. For the sample, actives were picked, then their nearest neighbours and some compounds at random.
assay: Nrf2 qHTS screen for inhibitors: counterscreen for cytotoxicity; conditions: A549 ARE-Fluc cells, CellTiter-Fluor viability, 18-24 h; series mostly up to 46 µM
Text: NIH Molecular Libraries Probe Production Network [MLPCN]
NIH Chemical Genomics Center [NCGC]
Assay Provider: Shyam Biswal, Johns Hopkins University
Nrf2 is a transcription factor that maintains cellular redox homoestasis and protects cells from xenobiotics. Nrf2 binds to the antioxidant response element (ARE) to induce gene expression of a broad spectrum of genes that encode for antioxidants. […] Finding a small molecule that act as an inhibitor of Nrf2 function would represent a novel therapeutic target that could lead to improvement in survival of patients undergoing chemo- and/or radio- therapy.
So here we implemented a counterscreen to weed out the cytotoxic compounds.
1. Shibata, T., et al., Genetic Alteration of Keap1 Confers Constitutive Nrf2 Activation and Resistance to Chemotherapy in Gallbladder Cancer. Gastroenterology, 2008.
2. Sjoblom, T., et al., The consensus coding sequences of human breast and colorectal cancers. Science, 2006. 314(5797): p. 268-74.
NCGC Assay Protocol Summary:
A concentration-response assay was performed with A549 ARE_Fluc cells which are suspended in 5% FBS OPTI-MEM. Five uL were dispensed into 1536-well white TC-treated plate using the Kalypsys dispenser to achieve a density of 5000 cells/well in all columns except column 1. The plate is incubated at 37deg C at 5% CO2 for 2 hours before 23 nL of compounds are added with the Kalypsys pin tool equipped with a 1,536-pin array containing 10-nL slotted pins (FP1S10, 0.457-mm diameter, 50.8 mm long; V&P Scientific). The control compounds Budesonide and Staurosporine are both added at a concentration of 2mM and Budesonide is also added as a 1:10 titration, starting at 200uM, to achieve dose-response. After an 18-24 hour incubation at 37deg C at 5% CO2, 5ul of medium is added to column 1. Afterwards 1ul of 5x of CellTiter-Fluor (Promega) is added to every well. The plate is then incubated at 37deg C at 5% CO2 for 30 minutes before they are read on the ViewLux (Perkin Elmer) for a fluorescent read Ex=405(10)/Em=525(10) for a 3 second exposure, 2x binning, and high gain. Then 3 uL of 3x BugLite is dispensed into all wells and the plate is incubated at ambient room temperature for 15 minutes. Afterwards another ViewLux read is performed using the clear filter to get a luminescent read with the settings of 40 second exposure, 2x binning, and high gain. Cytotoxicity is assessed through the first fluorescent read and then biochemical activity against Nrf2 is measured in the luminescent read.
Potency is the fitted concentration of half-maximal effect.

Q: Which Potency does the source give for `CCC(C)(O)C(=O)OC1C(=O)OC2CC3C(C)=CC(=O)C(O)C3(C)C3C4(O)OCC23C1C(C)C4O` (stereo not given) here?
A: 5.8 µM (active)

Q: For `CCN(CC)C(=O)c1ccc(NC(=O)c2sccc2-c2ccccc2)cc1`, which Potency is on record?
A: inactive

Q: For `CC(c1ccccc1)(c1ccccc1)c1ccncc1`, which Potency is on record?
A: inactive

Q: Which Potency does the source give for `CC1=CC(=Cc2sc3ccccc3[n+]2C)C=C(C)O1` here?
A: 2.59 µM (active)

Q: For `CO[C@H]1[C@@H](O)[C@@H](C)O[C@H](O[C@H]2[C@H](Oc3cccc4c(O)c5c(=O)oc6ccc(C)c7c(=O)oc(c34)c5c67)O[C@H](C)[C@H](O)[C@@H]2O)[C@@H]1O`, which Potency is on record?
A: inactive

Q: Which Potency does the source give for `CC(C)(C)[C@]1(O)C[C@@H]2OC(=O)C[C@@]23C(=O)O[C@@H]2OC(=O)[C@H](O)[C@]213` here?
A: inactive

Q: With `O=C(O)c1cc[c]([Sb](=[O])([OH])[OH])cc1[N+](=O)[O-]` as the molecule, how does the Potency read?
A: inactive

Q: With `O=P1(Oc2ccccc2)CC(O)C(O)C(COCc2ccccc2)O1` (stereo not given) as the molecule, how does the Potency read?
A: inactive

Q: With `CN(c1ccccc1)c1ccc([N+](=O)[O-])c2nonc12` as the molecule, how does the Potency read?
A: 20.6 µM (active)

Q: Which Potency does the source give for `Cc1ccc(-n2c(/C=C/c3cccc(C(F)(F)F)c3)nc3ccccc3c2=O)cc1` here?
A: inactive

Q: For `COC(=O)C1=C(c2cc3ccccc3o2)C[C@@H]2CC[C@H]1N2C(=O)NC1CCCCC1`, which Potency is on record?
A: inactive

Q: With `CC(Cc1ccccc1)NCCC(c1ccccc1)c1ccccc1` (stereo not given) as the molecule, how does the Potency read?
A: inactive

Q: With `O=C1CC(=O)N(Cc2ccccc2)C(=O)N1CCCCCCN1C(=O)CC(=O)N(Cc2ccccc2)C1=O` as the molecule, how does the Potency read?
A: inactive

Q: With `CCN1CCN(c2ccc([N+](=O)[O-])cc2C#N)CC1` as the molecule, how does the Potency read?
A: inactive

Q: With `Cc1ccc(NC(=O)N(Cc2ccc3c(c2)OCO3)C2CCN(Cc3ccccc3)CC2)cc1F` as the molecule, how does the Potency read?
A: inactive

Q: For `CCCCCCCCCCCCn1ccc(=N)cc1`, which Potency is on record?
A: inactive

Q: Which Potency does the source give for `CSc1nc2ccc(C)cc2c(=O)n1-c1cccnc1` here?
A: inactive

Q: Which Potency does the source give for `CC(=O)OC1C2(CC3N4C(=O)C5(CO)SSC4(CC31O)C(=O)N5C)OC(C)C(C)(C)C2=O` (stereo not given) here?
A: 7.31 µM (active)

Q: Which Potency does the source give for `CN1CCN(c2cc(N3CCNCC3)ccc2[N+](=O)[O-])CC1` here?
A: 16.4 µM (active)

Q: Which Potency does the source give for `CC(C)c1ccc(-n2c(O)c(/C=N/N3CCOCC3)c(=O)[nH]c2=S)cc1` here?
A: inactive

Q: For `Cc1ccc(Cn2nnnc2CN2CCC(n3nnc4ccccc43)CC2)cc1`, which Potency is on record?
A: inactive

Q: Which Potency does the source give for `S=P(c1ccccc1)(c1ccccc1)c1c(-c2ccccc2)[nH]c2ccccc12` here?
A: inactive

Q: For `COc1cc([C@@H]2c3cc4c(cc3[C@H](OC(C)=O)[C@H]3COC(=O)[C@H]23)OCO4)cc(OC)c1OC`, which Potency is on record?
A: inactive

Q: For `O=Cc1cn(Cc2ccc(F)cc2Cl)c2ccccc12`, which Potency is on record?
A: inactive

Q: For `CCN(CC)c1ccc([N+](=O)[O-])c2cccnc12`, which Potency is on record?
A: inactive

Q: For `c1ccc(CC2CCCCN2)cc1` (stereo not given), which Potency is on record?
A: inactive

Q: Which Potency does the source give for `Cc1cccc(OP(=O)(Oc2cccc(C)c2)OC(c2ccccc2)C(F)(F)F)c1` (stereo not given) here?
A: inactive

Q: With `CC(C)(C)c1ccc(CN2C(=O)CN=C(c3ccccc3)c3ccccc32)cc1` as the molecule, how does the Potency read?
A: 25.9 µM (active)

Q: Which Potency does the source give for `COc1cccc(-c2nc3ccc(N4CCN(C)CC4)cc3[nH]2)c1` here?
A: inactive

Q: Which Potency does the source give for `Cc1ccc(C(C)C)c(OCC(=O)N2CCN(CC(=O)N3CCOCC3)CC2)c1` here?
A: inactive

Reference: PubChem BioAssay AID504648 (National Center for Advancing Translational Sciences (NCATS), 2011)
